# Compound activity deposited in PubChem by National Center for Advancing Translational Sciences (NCATS).
# Pol iota inh: DNA polymerase iota (human) inhibition; Potency, µM (doses to about 115 µM), most hits filed as inhibitors; AID 588590; Q9UNA4; Pol iota fluorescent replication assay, 10 min; 1% of 390,000 active
#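 Fluorescent replication assay read twice, at 0 min and 10 min after adding 50 nM (final) substrate. Enzyme (10 nM) and compounds were first incubated 15 min at room temperature; enzyme-free buffer wells were negative controls.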
# Pol beta inh: inhibitors of human DNA polymerase beta | AID 485314 | Pol beta primer extension/strand displacement, fluorescence kinetic | Potency, µM (top dose mostly 114 µM), most hits filed as inhibitors | 1.3% of 340,000 active
#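 Preincubation: enzyme (10 nM) with compound, 15 min, RT. Reaction: substrate added to 50 nM final. Reads: 0 and 10 min. Analysis: normalized, Hill fit.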
# Pol eta inh: DNA polymerase eta (human) inhibition; Q9Y253; recombinant Pol eta, fluorescent DNA replication assay; Potency, µM (highest dose often 114 µM), hits mostly inhibitors; 1.2% of 390,000 active
# Target sequence (Q9Y253 whole entry, looked up): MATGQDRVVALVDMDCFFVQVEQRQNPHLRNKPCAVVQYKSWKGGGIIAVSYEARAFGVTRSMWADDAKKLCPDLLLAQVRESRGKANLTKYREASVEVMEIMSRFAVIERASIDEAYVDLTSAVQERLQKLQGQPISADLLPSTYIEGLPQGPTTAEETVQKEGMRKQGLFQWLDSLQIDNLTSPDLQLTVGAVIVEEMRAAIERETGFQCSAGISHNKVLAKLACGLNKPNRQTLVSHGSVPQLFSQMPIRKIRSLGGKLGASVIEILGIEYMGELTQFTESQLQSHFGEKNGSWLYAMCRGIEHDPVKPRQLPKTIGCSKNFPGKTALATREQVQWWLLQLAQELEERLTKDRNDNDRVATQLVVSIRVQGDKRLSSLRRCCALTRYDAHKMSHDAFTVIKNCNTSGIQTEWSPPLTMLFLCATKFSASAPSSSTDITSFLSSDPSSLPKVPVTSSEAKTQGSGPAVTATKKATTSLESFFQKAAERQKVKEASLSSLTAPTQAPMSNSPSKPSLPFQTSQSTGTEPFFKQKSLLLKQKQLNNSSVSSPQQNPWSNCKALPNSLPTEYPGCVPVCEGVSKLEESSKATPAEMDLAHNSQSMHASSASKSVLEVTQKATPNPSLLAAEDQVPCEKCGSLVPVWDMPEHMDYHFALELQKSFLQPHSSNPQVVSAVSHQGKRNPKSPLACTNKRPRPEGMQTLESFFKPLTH
#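 Pol eta at 10 nM preincubated with compounds 15 min at room temperature; reaction started with fluorescent substrate (50 nM final) and read kinetically at 0 and 10 min.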
# Pol kappa inh: blocks human DNA polymerase kappa activity; purified Pol kappa, fluorescent DNA synthesis assay, 10 min; AID 588579; Potency, µM (top dose mostly 107 µM), hits mostly inhibitors; 0.53% of 400,000 active
#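 First, compounds were pin-transferred onto 10 nM Pol kappa. After 15 min at room temperature, substrate was added to 50 nM final. Fluorescence was then measured kinetically at 0 and 10 min.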
# GLS inhibitor: blocks human kidney-isoform glutaminase activity | GLS enzymatic activity, qHTS titration | Potency, µM (titrated, usually from 45.5 µM), usual class: inhibitors | 0.21% of 410,000 active
#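 hKGA in 45 mM KH2PO4 (pH 8.2), 0.02% Tween-20 with compound, then 1mM L-Glutamine (stock as added) plus glutamate oxidase/HRP/Amplex red coupling mix. Fluorescence read initially and after 30 min at RT; signal change reflects glutamate formation.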
# APEX1 inh: inhibitors of human APE1 endonuclease; Potency, µM (series often up to 65.8 µM), hits mostly inhibitors; AID 2517; 0.35% of 350,000 active; recombinant APE1, TAMRA/BHQ-2 abasic DNA cleavage fluorescence; P27695; also: nearly all actives have a fitted effect of over 55% in size
#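 APE1 at 0.75 nM preincubated 15 min at room temperature with compound. Reaction then started with 50 nM double-stranded THF-abasic substrate labelled with TAMRA/BHQ-2, and 525/598 nm fluorescence read kinetically. Activity taken as third-minus-first read difference, normalized to DMSO and NSC13755 controls.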
# A number is an active result; . = inactive; ? = inconclusive; / = not tested or not shown; ! = repeats disagree; [ ] = another dose, or the depositor's remark. Shown are actives, neighbours in structure and some others; about 2.4% of the full set was active somewhere. Calls follow the shape of the dose curve; as a rule, active = well fitted curve in the direction sought with a large enough effect; inconclusive = small, poorly fitted or top-dose-only effect, or another doubt; inactive = no such curve, though single readings can be large; an effect the other way counts as inactive or inconclusive.
SMILES,Pol iota inh,Pol beta inh,Pol eta inh,Pol kappa inh,GLS inhibitor,APEX1 inh
C/C=C(/C)C(=O)O[C@@H]1[C@H](OC(=O)C=C(C)C)c2c(ccc3ccc(=O)oc23)OC1(C)C,.,.,.,.,.,?
C=CCNC(=S)N/N=C/c1ccc(-c2cc(Cl)ccc2Cl)o1,.,.,.,.,.,.
OCCCn1c(CCNc2nc(-c3ccc(F)cc3)cs2)nc2cc(C(F)(F)F)ccc21,.,/,.,.,.,/
CNC(=O)c1ccsc1NC(=O)c1sc2ccccc2c1Cl,?,14µM,?,?,.,.
COc1cc(C2Nc3cccc4cccc(c34)N2)ccc1OC(C)=O,?,.,14.1µM,.,.,.
CCCNC(=S)NNC(=O)c1cc(C2CC2)nc2ccccc12,.,.,.,.,.,.
N#Cc1sc2nc(-c3ccccc3)cc(-c3ccco3)c2c1N,0.794µM,39.8µM,8.91µM,50.1µM,.,?
CC(=O)c1ccc(NC(=O)C(C)OC(=O)CCN=C2NS(=O)(=O)c3ccccc32)cc1 (stereo unspecified),.,/,.,.,.,.
Cc1ccc(C)c(NC(=O)CSc2nc(-c3ccccc3)c(C#N)c(=O)[nH]2)c1,?,56µM,.,.,.,/
Cc1ccc2nc(-c3ccc(SCC(=O)Nc4ccc5c(c4)OCCO5)nc3)[nH]c2c1,?,14µM,?,.,.,.
COc1ccc2cc(OCC(=O)NNC(=O)Nc3ccc(OC)c(OC)c3)ccc2c1,20µM,50.1µM,?,.,.,.
O=c1[nH]sc2ccccc12,25µM,.,.,.,?,.
Nc1cc(=O)[nH]c(SCC(=O)N2CCc3ccccc3C2)n1,.,.,.,.,.,.
COc1cc(/C=N/Nc2ccccc2)ccc1O,?,.,.,.,.,.
COc1cc(C2c3c([nH]c(=O)[nH]c3=O)Nc3ccc4ccccc4c32)ccc1O (stereo unspecified),?,?,?,?,.,.
Cc1cc(C)c([N+](=O)[O-])cc1-c1ccc(/C=N/c2c(-c3ccco3)nc3ccccn23)o1,?,50.1µM,.,?,.,.
CCc1ccc(N2C(=O)CC(N(CC3CCCO3)C(=O)/C=C/C(=O)O)C2=O)cc1 (stereo unspecified),.,44.7µM,?,.,.,.
O=C(NNC(=O)c1ccccc1Cl)c1ccccc1Cl,.,89.1µM,.,.,.,.
CCn1c(C)nc2cc(C(=O)N/N=C/c3cccc(OC)c3O)ccc21,.,?,.,?,.,.
CCN1CCN(C(=O)c2cc(-c3ccco3)nc3ccccc23)CC1,40µM,/,35µM,?,.,.
COc1ccc(OC)c(/C=C2\SC(=S)N(NS(=O)(=O)c3ccc(C)cc3)C2=O)c1,.,?,79µM,.,.,.
O=C(NN1C(=O)c2ccc(-c3ccc4c(c3)C(=O)N(NC(=O)c3cccnc3)C4=O)cc2C1=O)c1cccnc1,50µM,?,50µM,.,.,.
O=C(NCc1ccco1)C1Cc2ccccc2CN1C(=O)c1ccco1 (stereo unspecified),32µM,22µM,32µM,?,.,.
O=C(C(=Cc1ccc(F)cc1)c1ccccc1)c1ccc(O)cc1,.,/,.,.,11µM,/
COc1ccc(/C=N/Nc2cc(C)nc3c(C)cccc23)cc1,.,25µM,?,.,.,.
SMILES,Pol iota inh,Pol beta inh,Pol eta inh,Pol kappa inh,GLS inhibitor,APEX1 inh
COc1ccc(C(CNC(=O)COc2ccccc2)N2CCOCC2)cc1 (stereo unspecified),.,/,.,.,.,.
CN1CCN(c2cc3c(nn2)Oc2ccccc2N3C)CC1,/,/,/,.[19.4 µM],.,/
N#Cc1sc2nc(C3CC3)cc(-c3ccccc3)c2c1N,?,.,?,.,.,.
CCOc1ccc(/C=C/c2ccc3ccccc3[n+]2C)cc1OCC,?,/,/,44.7µM,/,/
COc1ccccc1NS(=O)(=O)c1cc(NC(=O)C(C)C)ccc1N1CCCCC1,.,.,.,.,.,.
CC(C)(C)S(=O)N1Cc2cc(C(=O)NCC(F)(F)F)nc(-c3cccc(-c4cccc(F)c4)c3)c2[C@@H]1CCO (stereo partly specified),/,/,/,/,.,/
O=C(/C=C/c1ccco1)Nc1ccc(Cl)c(S(=O)(=O)N2CCOCC2)c1,.,.,.,.,.,.
COc1cc(CCC(=O)Nc2cccc(S(=O)(=O)N(C)C)c2)cc(OC)c1OC,.,.,.,.,.,.
COc1ccccc1/C=C/C=N/NC(=O)CCC1C(=O)NN=C1C (stereo unspecified),.,.,.,.,.,.
Cc1nc2ccc(C(=O)N/N=C/c3ccccc3O)cc2[nH]1,?,20µM,.,.,.,.
COc1cc2nc(N(C)C)nc(N)c2cc1OC,?,44.7µM,.,.,.,?
CCCn1c(CCC(=O)O)ccc1-c1ccc(OC)cc1,.,25µM,?,.,.,.
O=C(O)Cc1ccc(NC(=O)COc2ccc3ccccc3c2)cc1,.,.,.,.,.,.
O=C(N/N=C/c1cccc(OC(=O)c2ccccc2Cl)c1)c1cccnc1,.,.,.,.,.,.
COc1ccccc1N1CCN(C(=O)c2ccc3nc(-c4ccco4)c(-c4ccco4)nc3c2)CC1,?,28µM,.,.,.,?
O=C(CCC1CCCC1)c1c(O)c2ccccc2oc1=O,.,.,.,.,.,.
CCCCN1C(C(=O)c2ccccc2)=C(OC(C)=O)c2ccccc2S1(=O)=O,?,.,.,.,.,/
O=C(N/N=C/c1ccc(O)cc1O)c1ccc(NC(=O)C2CCCCC2)cc1,?,.,35µM,.,.,.
CCCn1c(=O)c2ccccc2n2c(SCCNCCO)nnc12,.,0.16µM,.,.,.,.
c1csc(-c2nn3c(C4COc5ccccc5O4)nnc3s2)c1 (stereo unspecified),.,.,.,.,.,.
COc1ccc(C(=O)n2nc(-c3ccco3)nc2SC)cc1OC,31.6µM,?,?,.,.,.
O=C(OCc1nnc(-c2ccccc2)o1)c1ccc(S(=O)(=O)NCc2ccco2)cc1,?,3.55µM,22.4µM,?,.,?
O=c1c2c3nc4ccccc4nc3n(/N=C/c3ccco3)c2ncn1CCC1=CCCCC1,22.4µM,28.2µM,?,?,.,.
COc1ccccc1NC(=S)N(Cc1ccc(Cl)cc1)CC1CCC(C(=O)O)CC1 (stereo unspecified),.,.,.,.,.,.
Cc1ccc2cccc(OCC(=O)c3cc(C)n(Cc4ccco4)c3C)c2n1,/,11µM,/,/,/,.
SMILES,Pol iota inh,Pol beta inh,Pol eta inh,Pol kappa inh,GLS inhibitor,APEX1 inh
COC(=O)C1Sc2[nH]c(=O)sc2C2c3ccccc3OC(=O)C12 (stereo unspecified),.,.,.,.,/,.
Cc1ccc(-c2noc(-c3nnn(CC(=O)Nc4ccc(C)cc4Cl)c3N)n2)cc1,.,.,/,.,.,/
Cc1cc2[nH]c(=O)c(=O)[nH]c2cc1S(=O)(=O)N1CCN(c2cccc(C(F)(F)F)c2)CC1,?,?,.,.,.,.
Cc1cc(C)cc(Nc2cc(=O)n(C3CCCCC3)c(=O)[nH]2)c1,.,44.7µM,?,.,.,.
Cn1c(NCCO)nc2c1c(=O)n(Cc1ccccc1Cl)c(=O)n2C,.,.,.,.,5µM,/
CN(C)S(=O)(=O)c1ccc(C(=O)OCC(=O)c2csc(N3CCCCC3)n2)cc1,?,/,79.4µM,.,.,.
